The panel holds about 83,000 compounds, 20% with a hit somewhere; the sample as a whole holds those more often.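 How to read the values: 0–100, growth inhibition (40 = 60% inhibited); 0, no net growth; -100 to 0, cell death (-40 = 40% of starting cells died; -100 = all dead).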 Unmarked numbers belong to inactive results. Activity calls are given as the source filed them. How the source made its calls: active means growth percent below 10; inactive means the rest.
Experiments:
Assay in all cases: NCI-60 one-dose screen, 48 h (100 = growth as untreated, 0 = no growth, -100 = all killed)
Conditions in all cases: 10 µM unless noted
HCT-15 colon = system: HCT-15 colon
HT29 colon = system: HT29 colon
SNB-75 CNS = system: SNB-75 CNS
U251 CNS = system: U251 CNS
PC-3 prostate = system: PC-3 prostate
SK-MEL-5 melanoma = system: SK-MEL-5 melanoma
UACC-62 melanoma = system: UACC-62 melanoma
LOX IMVI melanoma = system: LOX IMVI melanoma
SK-MEL-28 melanoma = system: SK-MEL-28 melanoma
EKVX NSCLC = system: EKVX NSCLC
SN12C renal = system: SN12C renal
UO-31 renal = system: UO-31 renal
TK-10 renal = system: TK-10 renal
ACHN renal = system: ACHN renal
CAKI-1 renal = system: CAKI-1 renal
CCRF-CEM leukemia = system: CCRF-CEM leukemia
MOLT-4 leukemia = system: MOLT-4 leukemia
A498 renal = system: A498 renal
SK-MEL-2 melanoma = system: SK-MEL-2 melanoma
SNB-19 CNS = system: SNB-19 CNS

| SMILES | growth (HCT-15 colon) | growth (HT29 colon) | growth (SNB-75 CNS) | growth (U251 CNS) | growth (PC-3 prostate) | growth (SK-MEL-5 melanoma) | growth (UACC-62 melanoma) | growth (LOX IMVI melanoma) | growth (SK-MEL-28 melanoma) | growth (EKVX NSCLC) | growth (SN12C renal) | growth (UO-31 renal) | growth (TK-10 renal) | growth (ACHN renal) | growth (CAKI-1 renal) | growth (CCRF-CEM leukemia) | growth (MOLT-4 leukemia) | growth (A498 renal) | growth (SK-MEL-2 melanoma) | growth (SNB-19 CNS) |
| --- | --- | --- | --- | --- | --- | --- | --- | --- | --- | --- | --- | --- | --- | --- | --- | --- | --- | --- | --- | --- |
| COc1cc(/C=C2\C(=O)Nc3ccc(N(C)C)cc32)cc(OC)c1OC | 17% | 9.36% (active) | -17.1% (active) | 11.4% | 35% | 21.5% | -0.443% (active) | 32.8% | 43.4% | 34.4% | 25.2% | 35.2% | 42.3% | 41.6% | 22.2% | 21.9% | 36.2% |  |  |  |
| CCOC(=O)C(=CNc1ccccc1Cl)C(=O)OCC | 88.2% | 89.1% | 108% | 94.5% | 95.8% | 77.1% | 72.4% | 95.8% | 116% | 106% | 101% | 89.1% | 99.3% | 79.2% |  | 85.8% |  | 5.74% (active) |  |  |
| Clc1ccccc1Nc1nnc(-c2ccncc2)s1 | 112% | 105% | 106% | 103% | 97.2% | 97.7% | 95.3% | 110% | 100% | 91.7% | 86% | 90.7% | 111% | 104% | 90.5% | 96% | 93.4% | 92.1% | 107% |  |
| COc1ccc(/C=C2\N=C(c3cccnc3)N(c3ccccc3)NC2=O)cc1 | 95.1% | 107% | 80.6% | 106% | 74.2% | 98.7% | 95.4% | 92.7% | 129% |  | 105% | 82.2% | 101% | 115% | 97.6% | -21.1% (active) | 85.6% | 71.8% |  |  |
| COC(=O)C1(C)COP(=O)(NC23CC4CC(CC(C4)C2)C3)OC1 (stereo not given) | 101% | 100% | 94.9% | 99.5% | 94.6% | 99.9% |  | 98.2% | 98.7% | 98.4% | 113% | 87.2% | 96.7% | 103% | 103% | 98.2% | 109% | 103% |  |  |
| CC1=NN(c2cccc(S(N)(=O)=O)c2)C(=O)C1 | 111% | 104% | 82.7% | 101% | 80.1% | 92.8% | 89.7% | 96.3% | 111% |  | 90.9% | 77.1% | 97.8% | 99.6% | 51% | 79.6% | 99.7% | 88.6% |  |  |
| COc1ccc(/C=c2\c(=O)n(-c3ccccc3)c3nn4c(=O)c(=O)[nH]nc4n23)cc1 | 106% | 110% | 109% | 112% | 102% | 101% | 101% | 96.3% | 131% | 104% | 108% | 83% | 133% | 114% | 90.4% | 106% | 110% | 118% | 109% |  |
| COC(=O)C(C)NC1=C(Cl)C(=O)C(NC(C)C(=O)OC)=C(Cl)C1=O (stereo not given) | 92.6% | 98.2% | 86% | 98% | 92% | 79.2% | 99.8% | 91.1% | 111% |  | 99.5% |  | 121% | 106% | 103% | 96% | 93.5% | 89.3% |  |  |
| CC1C2CCC(C2)C1COCCOCCO (stereo not given) | 98.3% |  | 109% | 91.9% | 101% | 106% | 104% | 94.9% | 109% | 112% | 109% | 98.7% | 109% | 106% | 105% | 112% | 97.6% | 83.7% | 112% | 123% |
| Cc1cc(-c2nnc(/C=C/c3ccc4c(c3)OCO4)o2)n[nH]1 | 44.3% | 23% | 51.3% | 85.1% | 74.3% | 70.9% | 69.5% | 52.5% | 71.5% | 90.6% | 85.5% | 70.1% | 81.8% | 95.7% | 59.8% | 58.1% | 69.7% | 73.2% | 30.1% |  |
| CN=C1C=C/C(=N/N=c2/ccn(O)cc2C)C=C1C | 97.2% | 99.5% | 84.4% | 102% | 95.2% | 97.8% | 89% | 95.4% | 120% | 87.4% | 90% |  | 118% | 93.8% | 93.9% | 105% | 89.1% | 96% | 97.6% |  |
| COCCOCCOCc1n(Cc2ccc3ccccc3n2)c2ccccc2[n+]1Cc1ccc2ccccc2c1 | 78.3% | -4.5% (active) | -5.72% (active) | 12.4% | 5.71% (active) | -94.1% (active) | -38.5% (active) | -76% (active) | 8.66% (active) | 31% | 5.5% (active) | 79.2% | -8.46% (active) | 71.1% |  | 1.17% (active) | -20.5% (active) | -15.8% (active) |  |  |
| Cn1nc(C(F)(F)F)cc1-c1c[nH]c(OCc2ccc(Cl)cc2)c(-c2ccc(Cl)c(C(F)(F)F)c2)c1=O | 6.6% (active) | 5.99% (active) | -6.2% (active) | 8.33% (active) | 5% (active) | -63.9% (active) | -14.9% (active) | 7.07% (active) | 10.1% | 5.56% (active) | 4.1% (active) | -1.38% (active) | 3.46% (active) | -15.8% (active) | -22.7% (active) | 10.5% | -9.43% (active) | -60.9% (active) | -31.4% (active) |  |
| CCOC(C)(c1ccc(Cl)cc1)C1CCNCC1 (stereo not given) | 94.8% | 85.2% | 82.2% | 92.4% | 82.6% | 102% | 101% | 65.2% | 109% |  | 100% | 80.6% | 96.1% | 98.4% | 100% | 109% | 81.7% | 86.1% | 106% |  |
| O=C1C(Cl)=C(N/N=c2/[nH][nH]/c(=N/NC3=C(Cl)C(=O)c4ccccc4C3=O)c3ccccc23)C(=O)c2ccccc21 | 83.9% | 102% | 63.6% | 2.88% (active) | 55.5% | 62.6% | 25.7% | 69.8% | 104% |  | 56.4% | 54.7% | 130% | 61.9% | 104% | 16.5% | 11.4% | 57% | 96.4% |  |
| C=CCn1c(C)nc2cc(Nc3nc(N4CCOCC4)nc4nc[nH]c34)ccc21 | 90.9% | 99.7% | 80.4% | 91.3% | 79.9% | 96.2% | 88.9% | 95.2% | 102% |  | 84.3% | 87.4% | 92.4% |  | 93.8% | 89.9% | 74.4% | 37.5% |  |  |
| CCN(CC)CCCC(C)Nc1cnc(C(=O)Nc2cccc3ccc(OC)nc23)cn1 (stereo not given) | -25.6% (active) | -47.2% (active) | 75.9% | 56.1% | 69.5% | 5.4% (active) | -57.8% (active) | -89.9% (active) |  | 104% | 78.5% | 69.1% | 91% | -86.5% (active) | 94.7% | -7.65% (active) | 53.4% | 46.2% | 70.5% |  |

Source: PubChem BioAssay (NCI)
